Common to all, as to assay: DAPPL (digital affinity profiling via proximity ligation, sequencing); 10 mM Tris-HCl pH 7.5, 50 mM NaCl, 1 mM DTT, 4% glycerol, room temperature, 30 min; GST-TFs on glutathione beads, 16-mer random dsDNA library, 0.1% formaldehyde crosslink after washing; high values mean tight binding
What all share (conditions): protein: recombinant; tags: N-terminal GST; dsDNA, one strand shown

Assay [1] concerns the target T1, ERF (Homo sapiens, UniProt P50548 1-548).
T1 sequence: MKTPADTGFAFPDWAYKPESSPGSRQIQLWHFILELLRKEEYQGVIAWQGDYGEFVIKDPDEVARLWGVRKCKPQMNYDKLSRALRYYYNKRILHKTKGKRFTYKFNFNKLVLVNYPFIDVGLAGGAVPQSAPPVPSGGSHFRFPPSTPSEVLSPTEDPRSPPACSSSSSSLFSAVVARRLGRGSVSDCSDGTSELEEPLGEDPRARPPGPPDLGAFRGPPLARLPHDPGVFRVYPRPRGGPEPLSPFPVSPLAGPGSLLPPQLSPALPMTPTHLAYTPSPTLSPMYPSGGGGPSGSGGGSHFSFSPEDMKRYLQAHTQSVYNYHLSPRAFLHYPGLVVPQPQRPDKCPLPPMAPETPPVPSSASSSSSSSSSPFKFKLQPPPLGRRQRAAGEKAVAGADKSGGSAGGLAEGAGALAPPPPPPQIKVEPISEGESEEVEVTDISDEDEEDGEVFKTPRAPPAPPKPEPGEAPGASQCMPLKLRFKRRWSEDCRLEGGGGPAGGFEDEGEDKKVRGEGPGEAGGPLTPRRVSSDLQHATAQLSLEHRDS
The gist of the method:
(§1)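 Beads coated with glutathione captured GST-fused human transcription factors that had been expressed in yeast, and the factors were then given DNA barcodes and pooled with a tag-only sample. The pools were incubated with 200 nmole of a random double-stranded 16-mer DNA library in Tris/NaCl/DTT/glycerol buffer for 30 min at room temperature, washed, crosslinked with 0.1% formaldehyde and proximity-ligated with BsaI/T4 ligase at 37 °C for 1 h. PCR amplification and Illumina NextSeq500 sequencing came last. Binding signal is each hexamer's read frequency for a factor divided by its frequency for the tag-only sample.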

For assay [2], the target named is T2, ETV3L (Homo sapiens, UniProt Q6ZN32 1-361).
T2 sequence: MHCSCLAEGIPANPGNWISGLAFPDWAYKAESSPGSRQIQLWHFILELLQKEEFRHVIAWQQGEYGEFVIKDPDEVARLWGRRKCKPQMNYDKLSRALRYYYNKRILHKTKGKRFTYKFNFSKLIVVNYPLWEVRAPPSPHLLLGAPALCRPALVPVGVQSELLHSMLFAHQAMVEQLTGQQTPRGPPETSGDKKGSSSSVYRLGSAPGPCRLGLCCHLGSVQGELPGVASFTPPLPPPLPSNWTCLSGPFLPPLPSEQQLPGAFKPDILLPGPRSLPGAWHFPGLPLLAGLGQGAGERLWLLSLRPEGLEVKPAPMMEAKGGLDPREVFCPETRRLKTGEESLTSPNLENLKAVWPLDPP
An outline of the steps: as §1

Assay [3] concerns the target T3, ETS2 (Homo sapiens, UniProt P15036 1-469).
T3 sequence: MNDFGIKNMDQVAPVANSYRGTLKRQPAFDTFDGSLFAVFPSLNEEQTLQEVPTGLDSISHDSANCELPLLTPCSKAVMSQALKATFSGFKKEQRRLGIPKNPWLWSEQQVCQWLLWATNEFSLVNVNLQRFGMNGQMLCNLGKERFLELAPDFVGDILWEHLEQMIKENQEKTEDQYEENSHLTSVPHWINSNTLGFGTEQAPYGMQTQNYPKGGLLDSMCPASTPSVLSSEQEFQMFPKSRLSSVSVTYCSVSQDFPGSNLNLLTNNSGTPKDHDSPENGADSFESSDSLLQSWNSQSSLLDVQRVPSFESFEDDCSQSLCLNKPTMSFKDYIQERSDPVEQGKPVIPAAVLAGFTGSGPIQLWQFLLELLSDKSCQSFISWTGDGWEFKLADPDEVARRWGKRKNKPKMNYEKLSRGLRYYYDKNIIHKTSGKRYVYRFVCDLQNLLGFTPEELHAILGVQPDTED
An outline of the steps: as §1

Assay [4] has as its target T4, SPDEF (Homo sapiens, UniProt O95238 1-335).
T4 sequence: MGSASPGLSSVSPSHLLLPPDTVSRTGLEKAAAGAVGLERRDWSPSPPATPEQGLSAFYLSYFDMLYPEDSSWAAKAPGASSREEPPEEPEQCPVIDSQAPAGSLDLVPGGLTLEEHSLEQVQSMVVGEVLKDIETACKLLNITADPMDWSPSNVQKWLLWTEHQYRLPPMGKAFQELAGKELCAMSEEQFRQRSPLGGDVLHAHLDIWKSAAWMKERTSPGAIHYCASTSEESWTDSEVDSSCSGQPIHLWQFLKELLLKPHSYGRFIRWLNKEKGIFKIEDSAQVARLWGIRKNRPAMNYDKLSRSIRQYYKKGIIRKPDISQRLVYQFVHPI
The gist of the method:
as §1

Assay [5] has as its target T5, ETV7 (Homo sapiens, UniProt Q9Y603 1-341).
T5 sequence: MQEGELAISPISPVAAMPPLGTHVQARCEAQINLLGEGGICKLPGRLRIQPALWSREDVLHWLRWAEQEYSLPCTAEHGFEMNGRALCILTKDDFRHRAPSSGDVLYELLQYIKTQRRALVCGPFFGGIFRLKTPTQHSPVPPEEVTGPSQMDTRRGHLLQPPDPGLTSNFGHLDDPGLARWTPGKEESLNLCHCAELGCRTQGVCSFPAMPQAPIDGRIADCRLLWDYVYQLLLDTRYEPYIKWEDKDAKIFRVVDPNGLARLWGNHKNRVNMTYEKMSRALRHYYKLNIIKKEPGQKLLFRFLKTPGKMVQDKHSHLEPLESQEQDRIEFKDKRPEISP
The gist of the method: as §1

Assay [6] addresses T6, ELF5 (Homo sapiens, UniProt Q9UKW6-2 1-255).
T6 sequence: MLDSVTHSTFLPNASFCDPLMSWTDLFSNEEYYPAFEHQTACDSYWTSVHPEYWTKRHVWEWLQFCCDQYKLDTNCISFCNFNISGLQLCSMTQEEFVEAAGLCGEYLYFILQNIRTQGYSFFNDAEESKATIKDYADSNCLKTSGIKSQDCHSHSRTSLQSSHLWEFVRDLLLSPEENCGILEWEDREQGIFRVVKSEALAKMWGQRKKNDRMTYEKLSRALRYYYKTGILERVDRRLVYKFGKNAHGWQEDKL
An outline of the steps: as §1

Assay [7] addresses T7, ETV3 (Homo sapiens, UniProt P41162-2 1-143).
T7 sequence: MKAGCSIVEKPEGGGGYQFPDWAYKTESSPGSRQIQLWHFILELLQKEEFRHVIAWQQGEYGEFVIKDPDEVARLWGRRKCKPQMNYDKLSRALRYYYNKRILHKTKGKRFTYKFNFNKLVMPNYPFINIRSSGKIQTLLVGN
An outline of the steps:
as §1

The target of assay [8] is ETV6 (Homo sapiens, UniProt P41212 1-452). An outline of the steps:
as §1

ETV6, sequence (P41212 whole entry): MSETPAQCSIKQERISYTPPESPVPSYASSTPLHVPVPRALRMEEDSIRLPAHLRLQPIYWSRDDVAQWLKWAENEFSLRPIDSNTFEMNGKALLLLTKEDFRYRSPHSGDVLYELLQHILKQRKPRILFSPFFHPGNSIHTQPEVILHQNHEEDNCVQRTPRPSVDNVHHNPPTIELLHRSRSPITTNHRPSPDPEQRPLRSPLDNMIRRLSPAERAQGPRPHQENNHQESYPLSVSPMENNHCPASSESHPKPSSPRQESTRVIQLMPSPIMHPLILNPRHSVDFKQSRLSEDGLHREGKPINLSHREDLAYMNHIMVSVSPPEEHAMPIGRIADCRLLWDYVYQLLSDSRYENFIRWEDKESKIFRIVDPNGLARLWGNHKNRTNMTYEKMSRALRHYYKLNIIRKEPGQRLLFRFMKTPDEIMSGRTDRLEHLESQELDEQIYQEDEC

As to TTATAC, the binding signal in assay [1] was 1.55 fold enrichment (6-mer frequency, TF over GST control); in assay [2], 1.39 fold enrichment (6-mer frequency, TF over GST control); in assay [3] it was 1.42 fold enrichment (6-mer frequency, TF over GST control); in assay [4], 1.38 fold enrichment (6-mer frequency, TF over GST control); in assay [5], 1.53 fold enrichment (6-mer frequency, TF over GST control); in assay [6], 1.39 fold enrichment (6-mer frequency, TF over GST control). Moreover, the binding signal is 1.37 fold enrichment (6-mer frequency, TF over GST control) in assay [7] and 1.42 fold enrichment (6-mer frequency, TF over GST control) in assay [8].
On to ACAATC, for which the binding signal in assay [1] is 1.2 fold enrichment (6-mer frequency, TF over GST control); in assay [2], 1.14 fold enrichment (6-mer frequency, TF over GST control); in assay [3], 1.17 fold enrichment (6-mer frequency, TF over GST control); in assay [4], 1.16 fold enrichment (6-mer frequency, TF over GST control); in assay [5] it was 1.16 fold enrichment (6-mer frequency, TF over GST control); in assay [6] it was 1.19 fold enrichment (6-mer frequency, TF over GST control). Further, the binding signal in assay [7] was 1.14 fold enrichment (6-mer frequency, TF over GST control); in assay [8], 1.12 fold enrichment (6-mer frequency, TF over GST control).
Take CACGTT: the binding signal in assay [1] was 1.36 fold enrichment (6-mer frequency, TF over GST control); in assay [2], 1.21 fold enrichment (6-mer frequency, TF over GST control); in assay [3], 1.3 fold enrichment (6-mer frequency, TF over GST control); in assay [4] it was 1.18 fold enrichment (6-mer frequency, TF over GST control); in assay [5], 1.35 fold enrichment (6-mer frequency, TF over GST control); in assay [6], 1.12 fold enrichment (6-mer frequency, TF over GST control). The binding signal is 1.19 fold enrichment (6-mer frequency, TF over GST control) in assay [7] and 1.27 fold enrichment (6-mer frequency, TF over GST control) in assay [8].
As to AATGCC, the binding signal is 1.12 fold enrichment (6-mer frequency, TF over GST control) in assay [1]; 1.07 fold enrichment (6-mer frequency, TF over GST control) in assay [2]; 1.17 fold enrichment (6-mer frequency, TF over GST control) in assay [3]; 1.21 fold enrichment (6-mer frequency, TF over GST control) in assay [4]; 1.22 fold enrichment (6-mer frequency, TF over GST control) in assay [5]; 1.21 fold enrichment (6-mer frequency, TF over GST control) in assay [6]. For the same sequence, the binding signal in assay [7] was 1.24 fold enrichment (6-mer frequency, TF over GST control); in assay [8] it was 1.19 fold enrichment (6-mer frequency, TF over GST control).
Regarding ATCCTA, the binding signal was 1.34 fold enrichment (6-mer frequency, TF over GST control) in assay [1]; 1.32 fold enrichment (6-mer frequency, TF over GST control) in assay [2]; 1.43 fold enrichment (6-mer frequency, TF over GST control) in assay [3]; 1.72 fold enrichment (6-mer frequency, TF over GST control) in assay [4]; 1.37 fold enrichment (6-mer frequency, TF over GST control) in assay [5]; 1.45 fold enrichment (6-mer frequency, TF over GST control) in assay [6]. Further, the binding signal is 1.33 fold enrichment (6-mer frequency, TF over GST control) in assay [7] and 1.34 fold enrichment (6-mer frequency, TF over GST control) in assay [8].
Take AAGCAT: the binding signal in assay [1] is 1.19 fold enrichment (6-mer frequency, TF over GST control); in assay [2] it was 1.09 fold enrichment (6-mer frequency, TF over GST control); in assay [3] it was 1.2 fold enrichment (6-mer frequency, TF over GST control); in assay [4], 1.08 fold enrichment (6-mer frequency, TF over GST control); in assay [5], 1.14 fold enrichment (6-mer frequency, TF over GST control); in assay [6] it was 1.06 fold enrichment (6-mer frequency, TF over GST control). The binding signal was 1.13 fold enrichment (6-mer frequency, TF over GST control) in assay [7] and 1.14 fold enrichment (6-mer frequency, TF over GST control) in assay [8].

The values are drawn from article PMC7862700, “An all-to-all approach to the identification of sequence-specific readers for epigenetic DNA modifications on cytosine”.
